Our source for the growth values is PubChem BioAssay (NCI).

Test systems include NCI-H23 lung; NCI-H226 lung; HOP-62 NSCLC; NCI-H460 lung; NCI-H522 lung; A549/ATCC NSCLC; 786-0 renal; COLO 205 colon.
Assay in all cases: NCI-60 one-dose screen, 48 h (100 = growth as untreated, 0 = no growth, -100 = all killed)
What all share (settings): 10 µM

Molecules are shown by their SMILES. The panel holds about 83,000 compounds, 20% with a hit somewhere; the sample as a whole holds those more often.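 Method: cells in 96-well plates; compound added at one concentration; 48 h incubation; percent growth measured; values under 10 scored active.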 Unmarked numbers belong to inactive results. The source made the active and inactive calls.

For the molecule `COc1ccc(Nc2cnc3cc(NS(=O)(=O)c4ccc(C)cc4)ccc3n2)cc1`, the growth in the assay on NCI-H23 lung is 86.5%; in the assay with NCI-H226 lung, 94%; in the assay with HOP-62 NSCLC, 79%; in the assay on NCI-H460 lung, 84.4%; in the assay with NCI-H522 lung it was 36.1%; with A549/ATCC NSCLC, 66.2%. Also, the growth in the assay on 786-0 renal was 97%; in the assay on COLO 205 colon it was 96.4%.
On to `O=C1c2c(c(=O)[nH]c3ccccc23)CCN1Cc1ccccc1`, for which the growth in the assay with NCI-H23 lung is 102%; in the assay on NCI-H226 lung, 97.1%; with HOP-62 NSCLC, 92.7%; in the assay with NCI-H460 lung it was 108%; with NCI-H522 lung, 90.6%; in the assay with A549/ATCC NSCLC, 103%. In the assay with 786-0 renal, the growth was 99.8%.
Take `NC1=NC(c2ccc(Cl)cc2)C2=C(N1)/C(=C/c1ccc(Cl)cc1)CCC2` (centres undefined): the growth was 61.1% in the assay on NCI-H23 lung; 109% with NCI-H226 lung; 140% in the assay on HOP-62 NSCLC; 91.3% in the assay with NCI-H460 lung; 19.1% in the assay on NCI-H522 lung; 66.7% in the assay on A549/ATCC NSCLC. Besides, the growth with 786-0 renal was 90.4%; with COLO 205 colon, 92%.
As to `COc1cc(-c2ccc(N=Nc3ccc4c(S(=O)(=O)O)ccc(N)c4c3O)c(OC)c2)ccc1N=Nc1ccc2c(S(=O)(=O)O)ccc(N)c2c1O`, the growth was 101% in the assay with NCI-H23 lung; 102% with NCI-H226 lung; 85.9% in the assay on HOP-62 NSCLC; 108% in the assay with NCI-H460 lung; 105% in the assay on NCI-H522 lung; 106% in the assay with A549/ATCC NSCLC. The growth with 786-0 renal is 120%.
Consider `COc1ccc(C(=O)c2cc3c(OC)c(OC)c(OC)cc3[nH]2)cc1`, for which the growth was 32.3% in the assay on NCI-H23 lung; 86.5% with NCI-H226 lung; 77.8% in the assay on HOP-62 NSCLC; 16.8% with NCI-H460 lung; 25.4% with NCI-H522 lung; 36.6% with A549/ATCC NSCLC. For the same molecule, the growth was 73.2% in the assay on 786-0 renal and 37.4% with COLO 205 colon.
As for `CS(=O)(=O)c1nccc(-c2c(-c3cccc(OCc4ccc(F)cc4)c3)nc3sccn23)n1`, the growth in the assay on NCI-H23 lung is 53%; with NCI-H226 lung, 55.5%; in the assay with HOP-62 NSCLC, 90.1%; in the assay with NCI-H460 lung, 98.8%; with NCI-H522 lung, 24.4%; in the assay with A549/ATCC NSCLC, 104%. For the same molecule, the figures for the growth with 786-0 renal and in the assay on COLO 205 colon were 79.5% and 91.2%, respectively.
Turning to `Nc1ccc(CC[C@H]2CCC/C=C/[C@@H]3C[C@H](O)C[C@H]3[C@H](O)/C=C/C(=O)O2)cc1`, the growth is -22.7% (active) with NCI-H23 lung; 5.2% (active) in the assay with NCI-H226 lung; 14.2% in the assay on HOP-62 NSCLC; 10.5% in the assay on NCI-H460 lung; -46.6% (active) in the assay on NCI-H522 lung; 11.9% in the assay with A549/ATCC NSCLC.
For the molecule `COc1ccc(N(C)c2ncnc3occ(C)c23)cc1`, the growth in the assay on NCI-H23 lung was 6.05% (active); in the assay with NCI-H226 lung, 27.5%; in the assay with HOP-62 NSCLC, 34.6%; in the assay with NCI-H460 lung, 2.75% (active); in the assay with NCI-H522 lung, -37.7% (active); in the assay on A549/ATCC NSCLC it was 15%. For the same molecule, the figures for the growth with 786-0 renal and in the assay on COLO 205 colon were 17.8% and -62.4% (active), respectively.
With `CC1C(=NC(=O)c2cnccn2)C(C)C(c2ccc(Cl)cc2)NC1c1ccncc1` (centres undefined), the growth was 94% with NCI-H23 lung; 101% with NCI-H226 lung; 97.7% in the assay with HOP-62 NSCLC; 108% with NCI-H460 lung; 70.9% in the assay with NCI-H522 lung; 92.9% in the assay with A549/ATCC NSCLC. The growth in the assay with 786-0 renal was 90.8%.
For `N#Cc1cnn(C(=O)c2nn(-c3ccc(Cl)cc3)cc2O)c1N`, the growth in the assay on NCI-H23 lung was 9.65% (active); with NCI-H226 lung, 18.4%; in the assay with HOP-62 NSCLC, 19.2%; in the assay with NCI-H460 lung it was 3.09% (active); with NCI-H522 lung, -13.7% (active); in the assay on A549/ATCC NSCLC, 15.1%. The growth in the assay with 786-0 renal is 17.3%; with COLO 205 colon, -23.4% (active).
Regarding `COc1cc(/C=C2\CCCC3C2=Nc2ccccc2NC3c2cc(OC)c(OC)c(OC)c2)cc(OC)c1OC` (centres undefined), the growth was 8.47% (active) with NCI-H23 lung; -38.4% (active) with NCI-H226 lung; -3.43% (active) with HOP-62 NSCLC; -12.2% (active) with NCI-H460 lung; -6.47% (active) with NCI-H522 lung; 5.87% (active) with A549/ATCC NSCLC. Moreover, the growth with 786-0 renal is 1.85% (active); in the assay with COLO 205 colon, 0.19% (active).
Regarding `COc1cc2cc(Oc3ccc(NC(=O)c4ccc(Cl)c(C(F)(F)F)c4)cc3)c(C)nc2cc1OC`, the growth is 12.5% in the assay on NCI-H23 lung; 25.5% with NCI-H226 lung; 73.1% in the assay on HOP-62 NSCLC; 19.7% in the assay with NCI-H460 lung; 20.3% in the assay with NCI-H522 lung; 13.8% in the assay with A549/ATCC NSCLC. In addition, the growth was 32.2% in the assay with 786-0 renal and 33.1% with COLO 205 colon.
As to `Cc1c2c(nn1C(=O)c1nn(-c3ccc(Cl)cc3)cc1O)-c1ccccc1CC2`, the growth is 16.6% in the assay with NCI-H23 lung; 22% with NCI-H226 lung; 23.7% in the assay on HOP-62 NSCLC; 9.48% (active) in the assay with NCI-H460 lung; -8.04% (active) in the assay on NCI-H522 lung; 21.8% in the assay with A549/ATCC NSCLC. For the same molecule, the growth in the assay on 786-0 renal was 21.1%.
Take `c1ccc(/C(=N\Nc2ccc3ccccc3n2)c2ccccn2)cc1`: the growth in the assay with NCI-H23 lung was 21.3%; in the assay on NCI-H226 lung it was 3.53% (active); in the assay with HOP-62 NSCLC it was 5.49% (active); with NCI-H460 lung, 5.49% (active); in the assay with NCI-H522 lung, -2.13% (active); in the assay on 786-0 renal, -35.9% (active). In the assay on COLO 205 colon, the growth was 26.5%.
In the case of `Brc1ccc2c(c1)-c1ccccc1C1=NCCN12`, the growth in the assay on NCI-H23 lung was -8.64% (active); in the assay on NCI-H226 lung it was -14.2% (active); in the assay with HOP-62 NSCLC, -24.3% (active); in the assay with NCI-H460 lung it was -47.4% (active); in the assay with NCI-H522 lung, -61.9% (active); in the assay on A549/ATCC NSCLC, -18.8% (active). Further, the growth is -32.7% (active) in the assay with 786-0 renal and -54% (active) with COLO 205 colon.
On to `CCN(CC)c1ccc(/C=C2\SC(=O)C(Nc3nnc(-c4cccnc4SCc4ccccc4)o3)C2=O)cc1` (centres undefined), for which the growth with NCI-H23 lung is 21.7%; in the assay on NCI-H226 lung, 20.1%; in the assay with HOP-62 NSCLC it was 30.5%; in the assay on NCI-H460 lung, 3.5% (active); in the assay on NCI-H522 lung, -17.6% (active); in the assay on A549/ATCC NSCLC, 12.2%.
